One may read the Inhibition as the share of the control response that was lost under treatment. A lower Inhibition goes with a weak effect.

From ChEMBL document CHEMBL1157539, “Thousands of chemical starting points for antimalarial lead identification” (Nature, 2010) come the findings set out here.

The experiment deals with HepG2. Nature of the experiment: GSK_TCMDC: Percent inhibition of human HepG2 cell line. Test compounds present at 10uM. It is filed as functional.
Regarding `CN(C)CCCN1CCN(C(=O)c2cccc(-c3noc(C(F)(F)F)n3)c2)CC1`, the Inhibition was determined as 0%.

`O=C(Nc1cccc(CN2CCCN(Cc3cccc(Cl)c3)CC2)c1)c1ccc(Cl)c(Cl)c1.O=C(O)C(F)(F)F`: the Inhibition was determined as 18%. `Cc1cc(-c2cccc3c(NC(=O)N4CCc5cc6nccc(N7CCN8CCC[C@H]8C7)c6cc54)cccc23)cc(C)n1.Cl` yielded an Inhibition of 12%. Turning to `CNCCNCc1ccc(-c2ccc(-c3nc4cc(F)ccc4[nH]3)cc2)cc1.O=C(O)C(F)(F)F`, the Inhibition was found to be 30%. In the case of `CC(=O)/N=C1\N=C(NC(C)=O)NC(C)(C)N1OCCCOc1ccc(Cl)c(Cl)c1` it was 65%. Turning to `Oc1cccc(Nc2nc(NCc3ccccc3)c3ccccc3n2)c1`, the Inhibition amounted to 21%.

`NS(=O)(=O)c1ccccc1Nc1nc(Nc2ccc(N3CCOCC3)cc2)nc2c1CCC2.O=CO` had an Inhibition of 21%. On to `CCOc1ccc(-c2nonc2NC(=O)c2ccc(F)cc2)cc1OCC`, for which the Inhibition is listed as 36%.

In turn, `CCN1CCN(c2cc(C)c3cc(NC(=O)c4ccc(OC)c(OC)c4)ccc3n2)CC1` yielded an Inhibition of 28%. Next, `Br.N=C1N=C(N)NC2(CCCCC2)N1OCCCOc1cccc2ccccc12`: 67%; `O=C(c1ccc([N+](=O)[O-])o1)N1CCN(c2nc3c(Cl)cccc3s2)CC1`: 0%.

Consider `FC(F)(F)c1ccc2[nH]c(-c3cccc(-c4cccc(CNCC5CCCO5)c4)c3)nc2c1.O=C(O)C(F)(F)F` (stereo not given), for which the Inhibition is listed as 23%.

Consider `CC(C)CNCc1ccc(-c2cccc(CNC3CCN(Cc4ccccc4)CC3)c2)cc1.O=C(O)C(F)(F)F`, for which the Inhibition is 34%. Consider `Cc1cc(N[C@@H](Cc2ccccc2)C(=O)NCCCOC(C)C)nc(NCC2CCCCC2)n1.O=C(O)C(F)(F)F`, for which the Inhibition was 17%.

Consider `CN(CCCCCNC(=O)/C=C/c1ccc(Cl)c(Cl)c1)CCc1c[nH]c2ccccc12`, for which the Inhibition stood at 40%. Next, `CC(=O)Nc1nc(C(=O)Nc2ccc(-c3cccc(-c4nc5cc(C(F)(F)F)ccc5[nH]4)c3)cc2)cs1`: 79%; `NC(=O)c1cc(-c2ccccc2)cc2c(C3CCC(NCc4ccccc4)C3)c[nH]c12` (stereo not given): 99%.

The molecule `O=C(Nc1cccc(-c2csc(-c3nc4ccccc4[nH]3)c2)c1)c1ccoc1` showed an Inhibition of 36%. Next, `O=c1cc(NCCCNC2CCCc3c2ccc2ccccc32)[nH]c2ccccc12` (stereo not given): 0%; `Cc1cc(-c2cccc3c(C(=O)N4CCc5cc6nccc(N7CCCN(C)CC7)c6cc54)cccc23)cc(C)n1.Cl`: 17%. For the molecule `CCCCC(=O)Nc1cc(=O)[nH]c2nc(-c3ccc(Cl)cc3)nn12`, the Inhibition is reported as 1%. In the case of `O=C(O)C(F)(F)F.O=C1CCCN1CCCNCc1ccc(-c2cccc(-c3nc4cc(F)ccc4[nH]3)c2)cc1` it was 12%. `O=C(c1ccc(-c2ccc(-c3nc4cc(C(F)(F)F)ccc4[nH]3)s2)cc1)N1CCCCC1CN1CCC(O)C1` (stereo not given) returned an Inhibition of 90%.

Molecule `COc1ccc2nccc([C@@H](O)CN3CCC(NC(=O)/C=C/c4ccc5[nH]c(=O)ccc5c4)CC3)c2c1` returned an Inhibition of 2%.

`CCNC(=O)c1cc(S(=O)(=O)N2CCN(c3ccccn3)CC2)cs1` came in with an Inhibition of 7%. Next, `C(=NNc1nc2ccccc2[nH]1)c1ccccc1OCc1ccccc1`: 15%.

In turn, `CC(C)(C)C(=O)Nc1ccc(N2CCN(C(c3ccccc3)c3ccccc3)CC2)c(Cl)c1` had an Inhibition of 0%. In the case of `COc1ccc2ccccc2c1C=NN=c1cc(C)[nH]c2cc(C(F)(F)F)ccc12` it was 1%; in that of `O=C(/C=C/c1ccc(Cl)c(Cl)c1)NCCCCCCN1CCN(C(=O)Nc2cc(Cl)nc(Cl)c2)CC1`, 15%; in that of `O=C(/C=C/c1ccc(Cl)cc1)NCCCCCN1CCN(C(=O)C=Cc2ccc(Cl)c(Cl)c2)CC1.O=C(O)C(F)(F)F`, 30%.
